CHX counter – affects cycloheximide protein synthesis inhibition readout, counter-screen; cell reporter, cycloheximide protein synthesis inhibition counterscreen; max response, %; 300,000 tested, 12% active; in the data active = max response mostly above about 13%, no sharp cut-off; inactive = mostly below about 14%; note: read at 38.3 µM for the half of the compounds with a filed dose
Pf growth 48h – inhibits P. falciparum growth in the first generation, 48 h. P. falciparum luciferase growth in erythrocytes, 48 h. Potency, µM (series often up to 28.7 µM), actives largely listed as inhibitors. 310,000 tested, 5.9% active; active = well fitted inhibition curve with a large enough effect; inconclusive = small, poorly fitted or top-dose-only effect, or another doubt; inactive = no such curve, though single readings can be large or run the other way
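In quantitative HTS format, infected erythrocytes bearing luciferase-reporter parasites were treated for a single generation at 37 C. Luminescence after adding detection reagent served as the growth measure.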
SARS PLP yeast – blocks SARS-CoV papain-like protease in a yeast assay; Potency, µM (doses to about 32.9 µM), hits mostly activators; S. cerevisiae expressing SARS-CoV PLpro, growth rescue; 330,000 tested, 0.19% active; AID 485353; note: nearly all actives have a fitted effect of over 55% in size
NS1 inh – influenza NS1 inhibition; Potency, µM (titrated, usually from 46.1 µM); 270,000 tested, 0.4% active; AID 2326; note: actives are rising curves; nearly all actives have a fitted effect of over 50% in size
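In this qHTS, NS1 from influenza A is expressed in budding yeast, where it slows growth. Cells are switched from glucose to 2% galactose medium (pH 6.0, -URA), treated with compound, and growth recovery is read at OD600.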
Shiga inhibitor – inhibitors of Shiga toxin in Vero cells; Vero cells, Shiga toxin protein synthesis inhibition reporter; inhibition, % at 38.7 µM; 290,000 tested, 9.2% active; in the data active = inhibition mostly above about 28%, no sharp cut-off; inactive = mostly below about 43%
Pf growth 96h – P. falciparum growth inhibition at 96 hours; P. falciparum luciferase reporter growth, 96 h; AID 504834; Potency, µM (series often up to 28.7 µM), usual class: inhibitors; 320,000 tested, 6.9% active; active = well fitted inhibition curve with a large enough effect; inconclusive = small, poorly fitted or top-dose-only effect, or another doubt; inactive = no such curve, though single readings can be large or run the other way
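Cell-based qHTS: luciferase-tagged P. falciparum in erythrocytes (2% hematocrit, 0.05% parasitemia final) incubated with compounds for 96 hours, 37 C, 5% CO2; luciferase detection reagent then added and luminescence measured.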
A number is an active result; – = inactive; ? = inconclusive; · = not tested or not shown. An excerpt weighted towards active compounds, which were near 21% of everything screened. Unless noted, calls come from the whole dose curve.

SMILES	CHX counter	Pf growth 48h	SARS PLP yeast	NS1 inh	Shiga inhibitor	Pf growth 96h
C#CCOCCOCCOCCNc1nc(N2CCN(C(=O)CCCCCCCCCCNC(=O)[C@H](CCCCN)n3cc(C)nn3)CC2)nc(N2CCN(C(=O)CCCCCCCCCCNC(=O)[C@H](CCCCN)n3cc(CCCC(=O)O)nn3)CC2)n1	·	10.4µM	–	·	·	?
O=C(COc1ccc2ccccc2c1)N1CCN(C(=O)c2cccnc2)CC1	–	–	–	–	–	?
O=C(Nc1ccc(O)cc1)C1CCCO1 (stereo not drawn)	–	·	–	–	–	–
O=C(N/N=C/c1ccc2c(c1)OCO2)c1cc(-c2ccco2)nc2ccccc12	·	–	–	·	·	–
CCN(C(=O)COC(=O)c1ccc[nH]c1=O)c1cccc2ccccc12	·	·	–	·	·	·
COc1ccc(CCn2c(=N)c(S(=O)(=O)c3ccc(Cl)cc3)cc3c(=O)n4ccccc4nc32)cc1	–	4.65µM	–	–	–	2.62µM
CC(=O)Nc1scc(-c2ccccc2)[n+]1-c1ccc(C)cc1	–	–	–	·	–	–
O=C(NC1CN2CCC1CC2)c1ccc(-c2ccc([N+](=O)[O-])cc2)o1 (stereo not drawn)	–	1.65µM	–	–	–	?
CCOCCN1CCN(c2c(C)c(C)nc3cc(-c4cc(OC)cc(OC)c4)nn23)CC1	–	·	–	–	–	–
O=C(/C=C/c1ccc2c(c1)OCO2)c1ccccn1	72	–	–	–	97	–
Cc1cc(C)nc(/N=C(\N)N2CCCCCC2)n1	–	–	–	–	–	?
C[C@@H]1OC(Nc2ccc(N=Nc3ccccc3)cc2)[C@H](O)[C@H](O)[C@H]1O (stereo partly drawn)	35.2	–	–	–	52.1	–
N/C(Cc1ccc([N+](=O)[O-])cc1)=N\OC(=O)c1ccc([N+](=O)[O-])cc1	–	·	–	–	–	–
Cc1sc2ncnc(NC3CCN(Cc4ccccc4)CC3)c2c1C	–	–	–	–	–	–
CC(C)(C)OC(=O)N[C@@H](C(=O)OC(C)(C)C)c1ccc2ccccc2c1	·	–	–	·	·	–
O=C(O)CCn1c2c(c3ccccc31)C[C@H](NS(=O)(=O)c1ccc(F)cc1)CC2	·	–	·	·	·	–
CCN1CCN(c2ncnc3c2cnn3-c2ccc(Cl)cc2)CC1	45.0	–	–	–	73.9	–
Cc1c(Cl)c(C(=O)NNC(=S)Nc2ccc(F)cc2)nn1C	33.7	–	–	–	178.5	–
CCOC(=O)c1cc2c(nc1NC(=S)Nc1ccccc1)CC(C)(C)OC2	–	–	–	–	–	10.4µM
COC(=O)N1C(=O)[C@](CC(C)C)(c2ccccc2)N1C(=O)OC	15	–	–	–	–	–
O=C(Nc1cccc(Cl)c1Cl)Nn1cnnc1	–	–	–	–	–	–
COc1cc(/C=C(\C#N)C(=O)Nc2ccc(SC(F)F)cc2)cc(OC)c1OC	–	·	–	–	–	5.22µM
CCOc1ccccc1N/C(=N/c1nc(C)cc(C)n1)NC(=O)Nc1ccc(Cl)c(Cl)c1	–	?	–	–	–	–
CC(C)(C)OC(=O)N1CCC[C@H]1c1nnc(SCc2c(Cl)cccc2Cl)o1	–	9.3µM	–	–	–	?
O=S1(=O)C2CC3OC2(CC3c2ccc(F)cc2)CN1Cc1ccc(Cl)cc1 (stereo not drawn)	–	·	·	·	–	·
SMILES	CHX counter	Pf growth 48h	SARS PLP yeast	NS1 inh	Shiga inhibitor	Pf growth 96h
Cc1cccc(NC(=O)CSc2nc3ccccc3o2)c1	38	–	–	–	119	–
CC(C)CCOP(N)(=O)Oc1ccccc1Cl (stereo not drawn)	–	?	–	–	–	–
CCCOC(=O)C(C)n1cnc2sc(C)c(C)c2c1=O (stereo not drawn)	–	·	–	–	–	–
Cc1nn(-c2ccccc2)c(C)c1C(=O)NCCc1ccc(Cl)cc1	–	–	–	–	–	–
O=C(Cc1ccc(Cl)cc1)NCCS(=O)c1ccc(Cl)cc1 (stereo not drawn)	–	–	–	–	–	1.17µM
O=C(NCCn1c(C(F)(F)F)nc2ccccc21)[C@H]1CCCN1c1nc(CN2CCCCC2)cs1	–	–	–	–	–	?
COC(=O)c1c(C)n(Cc2ccc3c(c2)OCO3)c2ccc(O)cc12	16.3	?	–	–	–	–
COC(=O)C1=C(c2ccc(F)cc2OCc2ccccc2)C[C@@H]2CC[C@H]1N2C(=O)NC1CCN(Cc2ccccc2)CC1	·	13µM	–	·	·	?
O=C(Cn1cccc1C(=O)c1ccccc1)NCc1ccccc1	–	·	–	–	–	·
CC1(C)Cc2nc3sc(C(N)=O)c(N)c3cc2CO1	30.8	–	–	–	–	–
O=C(N/N=C/c1ccc2c(c1)OCO2)c1ccccn1	39	–	–	–	93	–
COCCN(C(=O)COC(=O)/C=C/c1cccc(C(F)(F)F)c1)c1c(N)n(CC(C)C)c(=O)[nH]c1=O	·	·	–	·	·	·
Brc1ccccc1Cn1c(-c2cscn2)nc2ccccc21	–	·	?	–	–	10.4µM
CCOc1ccccc1-n1c(SCC(N)=O)nnc1-c1ccccc1	–	–	–	–	–	·
CC(C(=O)OCC(=O)c1ccc([N+](=O)[O-])cc1)N1C(=O)C2C3C=CC(C3)C2C1=O (stereo not drawn)	–	–	–	–	–	–
COc1ccccc1-n1cc2c([N+](=O)[O-])cc([N+](=O)[O-])cc2n1	–	?	–	–	–	–
O=C(CC(SCCO)c1ccc(F)cc1)c1ccco1 (stereo not drawn)	52.5	?	–	–	104.2	–
Cc1ccc(S(=O)(=O)c2cc3c(=O)n4ccccc4nc3n(C3CCCC3)c2=N)cc1	–	5.22µM	–	–	–	–
Cc1cccc(CN2CCN(C(c3ccccc3)c3ccc(Cl)cc3)CC2)c1 (stereo not drawn)	–	?	–	–	–	9.3µM
Cc1csc(NC(=O)c2cc3c(s2)CCCCC3)n1	14.8	–	–	–	–	·
CCOc1ccc(/C=N/Nc2nc(C)cs2)c(O)c1	49.1	?	–	–	57.8	–
Clc1ccccc1C1NCc2ccccc2-n2cccc21 (stereo not drawn)	–	–	–	·	–	?
O=C(N/N=C/c1ccc(Sc2ccccn2)o1)c1cccc([N+](=O)[O-])c1	–	–	–	–	–	?
O=C(C[n+]1ccc(C(=O)NCc2ccccc2)cc1)c1ccc(OC(F)F)cc1	–	–	–	·	–	–
COc1ccc(-c2cnn3c(N)c(S(=O)(=O)C(C)(C)C)cnc23)cc1	32	–	–	–	–	–
SMILES	CHX counter	Pf growth 48h	SARS PLP yeast	NS1 inh	Shiga inhibitor	Pf growth 96h
CC1(C)CC(NC(=O)c2ccc(-c3ccc([N+](=O)[O-])cc3)o2)CC(C)(C)N1	–	10.4µM	–	–	–	?
O=C(Cn1cc(C(F)(F)F)ccc1=O)NCc1ccc(F)cc1	29	–	–	–	36	–
Cc1ccccc1-n1c(SCc2c(C)noc2C)nnc1-c1c[nH]c2ccccc12	–	?	–	–	–	15µM
CC/C=C/CC(=O)N[C@@H](c1ccccc1)[C@@H](O)C(=O)O[C@H]1C[C@@]2(O)[C@@H](OC(=O)c3ccccc3)C3[C@](C)(C(=O)[C@H](OC(C)=O)C(=C1C)C2(C)C)[C@@H](O)C[C@H]1OC[C@@]31OC(C)=O (stereo partly drawn)	–	0.47µM	–	–	–	0.33µM
OCCN1CCN(C(=S)Nc2ccc(Oc3ccccc3)cc2)CC1	–	–	–	–	–	?
CCOc1ccc(-n2c(SCC(=O)Nc3cc(C)on3)nnc2-c2c[nH]c3ccccc23)cc1	–	·	–	–	–	5.9µM
N/C(=N\OC(=O)COc1ccc2ccccc2c1Br)c1ccncc1	23.5	–	–	–	91.3	–
Cc1ccccc1C(=O)N1CCN(c2ncnc3c2cnn3-c2ccccc2)CC1	–	?	–	–	–	–

Assay outcomes deposited in PubChem BioAssay by National Center for Advancing Translational Sciences (NCATS).
